Records with an inconclusive call do not appear. Calls of active or inactive are those of the source. Rule for the calls: active = hit-call score of the fitted dose curve at least 0.9, where 1 is the maximum; inconclusive = response in the unintended direction; inactive = score below 0.9.

Chain of Bile acid receptor (Homo sapiens) (Q96RI1 whole entry, looked up, the tested form may be a part): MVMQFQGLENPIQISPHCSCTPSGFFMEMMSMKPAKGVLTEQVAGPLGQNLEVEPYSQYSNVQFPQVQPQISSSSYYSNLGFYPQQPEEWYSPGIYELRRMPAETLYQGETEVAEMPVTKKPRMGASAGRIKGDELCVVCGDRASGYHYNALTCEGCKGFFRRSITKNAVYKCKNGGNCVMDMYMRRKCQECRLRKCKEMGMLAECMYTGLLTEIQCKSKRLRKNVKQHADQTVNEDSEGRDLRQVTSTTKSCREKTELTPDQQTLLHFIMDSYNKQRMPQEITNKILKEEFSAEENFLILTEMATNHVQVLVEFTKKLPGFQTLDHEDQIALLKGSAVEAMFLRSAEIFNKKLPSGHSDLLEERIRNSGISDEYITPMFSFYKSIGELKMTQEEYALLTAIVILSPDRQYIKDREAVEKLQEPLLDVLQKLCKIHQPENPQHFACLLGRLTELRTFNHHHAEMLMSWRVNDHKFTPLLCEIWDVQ

The assay concerns the target Bile acid receptor (Homo sapiens) (UniProt Q96RI1). Briefly: OT_FXR_FXRSRC1_1440: Odyssey Thera (OT) 24-hour HEK293T Protein-Complementation Assay for Farnesoid X receptor/SRC-1 Co-activator (AID 2283384). The method, then: OT_FXR_FXRSRC1_1440 is a cell-based assay that uses HEK293T, a human kidney cell line, with measurements taken at 24 hours after chemical dosing in a 384-well plate.OT_FXR_FXRSRC1_1440 is one of one assay component(s) measured or calculated from the OT_FXR_FXRSRC1_1440 assay. It is designed to make measurements of protein fragment complementation, a form of binding reporter, as detected with fluorescence intensity signals by Protein-fragment Complementation technology.Data from the assay component OT_FXR_FXRSRC1_1440 was analyzed into 1 assay endpoint. This assay endpoint, OT_FXR_FXRSRC1_1440, was analyzed in the positive analysis fitting direction relative to DMSO as the negative control and baseline of activity. Using a type of binding reporter, measures of receptor for gain-of-signal activity can be used to understand the binding at the pathway-level as they relate to the gene NR1H4. Furthermore, this assay endpoint can be referred to as a primary readout, because the performed assay has only produced 1 assay endpoint. To generalize the intended target to other relatable targets, this assay endpoint is annotated to the nuclear receptor intended target family, where the subfamily is non-steroidal.
Protein-fragment complementation assay, or PCA, is a method for the identification and quantification of protein-protein interactions. In the PCA, the proteins of interest ("bait" and "prey") are each covalently linked to fragments of a third protein (e.g. DHFR, which acts as a "reporter"). Interaction between the bait and the prey proteins brings the fragments of the reporter protein in close proximity to allow them to form a functional reporter protein whose activity can be measured.
With `CC(=O)CC(=O)N(C)C`, the outcome was inactive.
As to `CCCc1ccc(O)cc1`, the outcome was inactive.
Still for that read-out and setting: to `CC1=CCC(C(C)(C)O)CC1` (stereo unspecified) belongs “inactive”; to `NC(=O)c1cccnc1`, “inactive”.
Turning to `O=C1OC2(c3ccc(O)cc3Oc3cc(O)ccc32)c2ccccc21`, the AC50 was 11.4 µM (active).
For the compound `CCOCC(C)O` (stereo unspecified), the compound was called inactive.
For `CC12CCC(C1)C(C)(C)C2O` (stereo unspecified), the compound was classed as inactive.
Same read-out and setting: in the case of `CC(=O)C1=C(C)[C@@H]2C[C@@]3(C1)[C@H](C)CC[C@H]3C2(C)C` it was “inactive”; in that of `CC(=O)C1C(=O)C=C(C)OC1=O` (stereo unspecified), “inactive”.
As to `CCCCC/C=C\C=C\C(=O)OCC`, the AC50 is 81 µM (active).
With `CCc1cccc(O)c1`, the call was inactive.
Still for that read-out and setting: to `CCCCCCCCOS(=O)(=O)O` belongs “inactive”.
As for `CCCCCC(=O)O[C@]1(C(C)=O)CC[C@H]2[C@@H]3CCC4=CC(=O)CC[C@]4(C)[C@H]3CC[C@@]21C`, the AC50 was 11.6 µM (active).
Take `COc1ccc2[nH]cc(CCNC(C)=O)c2c1`: the result was inactive.
Still for that read-out and setting: to `CCC(=O)OC(C)(C)C1CC=C(C)CC1` (stereo unspecified) belongs “inactive”.
On the same count and under the same terms, to `OC[C@H]1O[C@@H](O[C@H]2[C@H](O)[C@@H](O)[C@H](O)O[C@@H]2CO)[C@H](O)[C@@H](O)[C@H]1O` belongs “inactive”.
Take `CC1COC(=O)O1` (stereo unspecified): the compound was classed as inactive.
Take `CCC(C)(CCCC(C)C)OC(C)=O` (stereo unspecified): the result was inactive.
Turning to `c1ccc(Cc2ccccc2)cc1`, the outcome was inactive.
Take `CC(=O)c1ccc2ccccc2c1`: the compound was called inactive.
On the same count and under the same terms, to `CCC(C)(C)C1CCC(OC)CC1` (stereo unspecified) belongs “inactive”.

What is called AC50 is the concentration giving half of the maximal activity seen.

The record behind these values is PubChem BioAssay (EPA / NIEHS).
